In the library only some 1.3% were active in any assay of this set; here they are far more common.
PKA-R1A act – activators of PKA-R1A holoenzyme, primary screen, biochemical, fluorescence polarization, Cy5-IP20, bovine R1A, mouse PKAc; AID 504707, 2011; activation, % at 11.4 µM; cAMP-dependent protein kinase type I-alpha regulatory subunit (Bos taurus) + …; PKA-R1A dissociation; scaled: DMSO 0%, 113 µM cGMP 100%; 340,000 compounds, 0.083% hits;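 active means percent activation above the mean of all tested compounds plus 3 SD, cut at about 19% in these data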;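 further: higher means more PKAc released from R1A so a rise in polarization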
PKA-R2B activ – activators of PKA-R2B holoenzyme, primary screen, biochemical, fluorescence polarization, Cy5-IP20, human; cAMP-dependent protein kinase catalytic subunit beta (Homo sapiens) + cAMP-dependent …; 340,000 compounds, 0.079% hits; PKA-R2B holoenzyme dissociation; R2B truncated from residue 108, S112A mutant; 0% DMSO only, 100% 113 µM cGMP; activation, % at 11.4 µM; AID 504700, 2011;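 active means activation above a cutoff set at the mean over all compounds plus 3 SD, cut at about 18% in these data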;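 further: higher means more holoenzyme dissociation and a rise in polarization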
Target sequence (P31323 whole entry, looked up, other chains not shown, the tested form may be a part): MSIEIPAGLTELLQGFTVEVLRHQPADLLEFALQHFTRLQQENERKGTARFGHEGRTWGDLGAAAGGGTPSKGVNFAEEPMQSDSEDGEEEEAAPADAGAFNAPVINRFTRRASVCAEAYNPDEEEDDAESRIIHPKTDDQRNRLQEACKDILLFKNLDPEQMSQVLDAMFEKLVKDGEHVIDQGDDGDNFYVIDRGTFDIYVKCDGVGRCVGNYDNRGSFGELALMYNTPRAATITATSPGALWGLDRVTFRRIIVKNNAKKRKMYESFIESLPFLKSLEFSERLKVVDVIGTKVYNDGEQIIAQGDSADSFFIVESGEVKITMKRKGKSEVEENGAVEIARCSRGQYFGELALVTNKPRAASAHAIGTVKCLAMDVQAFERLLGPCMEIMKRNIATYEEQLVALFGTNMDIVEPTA
Rin1-Abl PPI inh – inhibitors of Rin1-Abl protein binding, primary screen, biochemical, TR-FRET. Tyrosine-protein kinase ABL1 (Homo sapiens) + Ras and Rab interactor 1 (Homo sapiens), …. 360,000 compounds, 0.4% hits. inhibition, % at 7.35 µM. AID 588664, 2011; in the data active means inhibition above about 5%, passing the limit was not always enough
IDE cell inh – human IDE inhibitors in live cells, primary screen, fluorescence polarization, HEK cells, FAbetaB substrate | 320,000 compounds, 0.41% hits | FAbetaB cleavage | Insulin-degrading enzyme (Homo sapiens), P14735 | inhibition, % at 5.59 µM;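 active means percent inhibition above the average of all tested compounds plus 3 SD, set per screening campaign, cut at about 16% in these data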;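 further: IDE supplied by intact live HEK cells; FP after avidin binding of uncleaved biotin substrate so inhibition keeps polarization high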
E coli Lon inh – inhibitors of E. coli Lon protease, primary screen, biochemical, fluorescence polarization. P0A9M0. purified E. coli Lon protease. inhibition, % at 7.94 µM. 360,000 compounds, 0.42% hits. AID 602123, 2011; in the data active means inhibition above about 13%, passing the limit was not always enough
IDE act – human IDE activators in live cells, primary screen, fluorescence polarization, HEK cells, FAbeta-B substrate. Insulin-degrading enzyme (Homo sapiens), P14735. FAbeta-B cleavage; 0% vehicle, 100% cell-free pure enzyme wells. activation, % at 5.96 µM. 340,000 compounds, 0.073% hits. AID 493087, 2011;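 active means activation above the mean of all tested compounds plus 3 SD, set per screening campaign, cut at about 17% in these data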
IDE inh confirm – human IDE inhibitors in live cells, confirmation, fluorescence polarization, HEK cells, FAbetaB substrate. shares compounds with IDE cell inh. FAbetaB cleavage. inhibition, % at 5.59 µM. 1,200 compounds, 51% hits. AID 435028, 2010;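 active means mean inhibition across triplicate wells above the cutoff set by the earlier primary insulin-degrading enzyme screen, cut at about 16% in these data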
HEK293 tox – cytotoxicity in HEK cells, cytotoxicity control for IDE inhibitor project, cell-based, luminescence. inhibition, % at 5.59 µM. 1,200 compounds, 28% hits. HEK293 cytotoxicity, ATP luminescence. shares compounds with IDE cell inh. AID 449730, 2010; in the data active means inhibition above about 22%
A number is an active result; - = inactive; . = not tested or not shown.

SMILES	PKA-R1A act	PKA-R2B activ	Rin1-Abl PPI inh	IDE cell inh	E coli Lon inh	IDE act	IDE inh confirm	HEK293 tox
O=C(Nc1cccc(-n2cnnn2)c1)c1cccs1	-	-	-	-	-	-	.	.
CCN1/C(=C/c2ccc3cc(C)ccc3[n+]2CC)Sc2ccccc21	-	-	-	91	-	-	136	113
CC1CCN(c2ccc3c(c2)S(=O)(=O)c2cccc(C(=O)O)c2C3=O)CC1	-	-	-	32	-	-	48	-
CC(Cc1ccccc1)=NNS(=O)(=O)c1ccc([N+](=O)[O-])cc1	-	-	-	.	-	-	.	.
O=C(COC(=O)c1cccnc1SC(F)F)NC1CC1	-	-	-	-	-	-	.	.
CCc1nnc(/N=C/c2c(O)n(-c3ccc(Cl)cn3)c(=O)c3ccccc23)s1	-	-	-	17	-	-	-	-
Cc1conc1NC(c1cccs1)c1ccc2cccnc2c1O (stereo unspecified)	.	.	.	-	.	.	.	.
S=c1nc[nH]c2c1sc1nc(-c3ccccc3)c3c(c12)CCCC3	-	-	-	-	-	-	.	.
Cc1cccc(N2CCN(C(=O)C3CCC(CNS(=O)(=O)c4cccs4)CC3)CC2)c1C (stereo unspecified)	-	-	-	21	-	-	-	52
COCCCNC(=O)c1ccc2c(=O)n(Cc3ccc(OC)cc3)c(=O)[nH]c2c1	-	-	-	-	-	-	.	.
COc1ccc(N(C(=O)c2snc(C(N)=O)c2N)C(C(=O)NC2CCCCC2)c2ccc(F)cc2)c(OC)c1 (stereo unspecified)	-	-	-	-	-	-	.	.
COc1ccc(CC2=CC(=O)c3ccccc3C2=O)cc1	-	-	6.8	46	-	-	35	68
Cc1cccc(C)c1N1CCN(c2cc(Cl)nc(N)n2)CC1	-	-	-	18	-	-	-	-
C/C(Cc1ccccc1)=N\NC(=O)CNC(=O)/C=C\c1ccccc1	.	.	-	17	-	.	-	-
O=C(NCc1ccccc1)C1=C[C@H](c2ccc3c(c2)OCO3)C[C@H](OCc2ccc(CO)cc2)O1	-	-	-	-	-	-	.	.
CC(C)=C(C#N)c1nc2ccccc2s1	-	-	-	38	-	-	-	-
Cc1cc(C)c2c(=O)n(CC(=O)Nc3ccc(Br)c(C)c3)sc2n1	-	-	-	61	-	-	19	-
CCNC(=O)CSC1=N/C(=C\c2ccc(O)c(OCC)c2)C(=O)N1c1ccc(OC(F)F)cc1	-	-	-	70	-	-	148	-
O=C(COC(=O)CCNS(=O)(=O)c1ccccc1)NNC(=O)c1ccccc1	-	-	-	-	-	-	.	.
CCOC(=O)C1=C(c2ccccc2)NC(SCC(=O)Nc2ccc(C)cc2)=C(C#N)C1c1ccco1 (stereo unspecified)	-	-	-	-	-	-	.	.
CCc1sc(C(=O)Nc2cccc(-n3cnnn3)c2)cc1C	-	-	-	32	-	-	19	-
c1csc(Cn2nnnc2CN2CCN(c3nc4ccccc4s3)CC2)c1	-	-	-	-	-	-	.	.
COc1cc(/C=C/c2nc3ccccc3c(=O)[nH]2)cc(Cl)c1O	-	-	-	27	-	-	100	-
Cc1cc(C)c2c(=O)n(CC(=O)NC3CCCC3)sc2n1	-	-	-	27	-	-	-	80
COc1ccc(C(=O)/C=C/c2cc(OC)c(O)c(OC)c2)c(F)c1	-	-	-	52	-	-	87	43
SMILES	PKA-R1A act	PKA-R2B activ	Rin1-Abl PPI inh	IDE cell inh	E coli Lon inh	IDE act	IDE inh confirm	HEK293 tox
CC(C)Cc1nnc(NS(=O)(=O)Cc2ccccc2)s1	-	-	-	-	-	-	.	.
CCN1CCN(c2cc(C)c3cc(NC(=S)N4CCOCC4)ccc3n2)CC1	-	-	-	-	-	-	.	.
Nc1c(C=C2C=CC(=O)C=C2)c(=O)nc2sc(CC(=O)N3CCCCC3)nn12	-	-	-	-	-	-	.	.
CC(=Nc1ccccc1)c1sc2ccccc2c1O	-	-	-	20	-	-	51	-
COC(=O)NNC(=S)NCc1ccc(C)cc1	-	-	-	-	-	-	.	.
CC(=O)N(c1ccc2oc(=O)sc2c1)S(=O)(=O)c1ccccc1	-	-	-	23	-	-	-	-
CN(C)c1nc(SCC(=O)Nc2ccccc2)nc(N2CCOCC2)n1	-	-	-	20	-	-	-	-
COc1cccc(Cl)c1NC(=O)N1CCN(c2cc(C)nc3ccccc23)CC1	-	-	-	28	-	-	22	23
Cc1cccc(S(=O)(=O)Nc2cccc3c2C(=O)c2ccccc2-3)c1	-	-	-	50	-	-	41	-
O=C1NCC(O)=C1C=NCCO	-	-	-	-	-	-	.	.
CC1CCC/C(=C\Nc2ccc(C(=O)O)c(O)c2)C1=O (stereo unspecified)	-	-	-	-	-	-	.	.
Cc1ccc(C)c(N2CCN(C(=S)Nc3ccc4nc(N5CCOCC5)cc(C)c4c3)CC2)c1	-	-	-	-	-	-	.	.
COCCn1c(SCC(=O)NCCc2ccc(OC)c(OC)c2)nc2c([nH]c3ccccc32)c1=O	-	-	-	-	-	-	.	.
CN(C)c1ccc(N=Nc2ccc(S(N)(=O)=O)cc2)cc1	-	-	-	-	-	-	.	.
COc1ccc(Br)cc1/C=N/NC(=O)CNC(=O)C1COc2ccccc2O1 (stereo unspecified)	-	-	-	30	-	-	23	-
COc1ccc(OC)c(CCNC(=O)Cn2sc3nc(C)cc(C)c3c2=O)c1	.	.	.	20	.	.	-	125
COc1cc(NC(=O)CN2C(=O)c3ccccc3Sc3ccc(C(=O)N4CCOCC4)cc32)cc(OC)c1OC	-	-	-	-	-	-	.	.
COc1cccc(C(=O)OCC(=O)NC23CC4CC(CC(C4)C2)C3)c1	-	-	-	-	-	-	.	.
O=C1CSC(=S)N1CC1CCCO1 (stereo unspecified)	-	-	-	18	-	-	-	-
CN(C)c1ccc(/C=C(\C#N)C(=O)Nc2nc3c(s2)CCN(Cc2ccccc2)C3)cc1	-	-	-	38	-	-	58	-
CCOc1cc(/C=C2\SC(=S)N(NS(=O)(=O)c3ccc(C)cc3)C2=O)ccc1O	-	-	-	35	-	-	84	-

High-throughput results from PubChem.
